This note sets out measurements from PubChem BioAssay AID1851 (National Center for Advancing Translational Sciences (NCATS), 2009).

In all, about 16,000 compounds went through this assay and about 5,100 (32%) were called active. Another 25% or so got no clear call; they are omitted. Some of the results follow. A number with no mark means an inactive call. Calls follow the shape of the dose curve; as a rule, active = well fitted curve in the direction sought with a large enough effect; inconclusive = small, poorly fitted or top-dose-only effect, or effect the other way; inactive = no such curve, though single readings can be large or run the other way.
% is scaled to controls: 0 for no effect and ±100 for the full control effect.

The assay deals with Cytochrome P450 3A4 (Homo sapiens) (UniProt P08684). The assay can be described thus: Cytochrome panel assay with activity outcomes. As to conditions: recombinant CYP, pro-luciferin dealkylation, luminescence, p450-cyp3a4; series mostly up to 57.1 µM; activity, negative = inhibition: at the top concentration.
Sequence of Cytochrome P450 3A4 (Homo sapiens) (P08684 whole entry, looked up): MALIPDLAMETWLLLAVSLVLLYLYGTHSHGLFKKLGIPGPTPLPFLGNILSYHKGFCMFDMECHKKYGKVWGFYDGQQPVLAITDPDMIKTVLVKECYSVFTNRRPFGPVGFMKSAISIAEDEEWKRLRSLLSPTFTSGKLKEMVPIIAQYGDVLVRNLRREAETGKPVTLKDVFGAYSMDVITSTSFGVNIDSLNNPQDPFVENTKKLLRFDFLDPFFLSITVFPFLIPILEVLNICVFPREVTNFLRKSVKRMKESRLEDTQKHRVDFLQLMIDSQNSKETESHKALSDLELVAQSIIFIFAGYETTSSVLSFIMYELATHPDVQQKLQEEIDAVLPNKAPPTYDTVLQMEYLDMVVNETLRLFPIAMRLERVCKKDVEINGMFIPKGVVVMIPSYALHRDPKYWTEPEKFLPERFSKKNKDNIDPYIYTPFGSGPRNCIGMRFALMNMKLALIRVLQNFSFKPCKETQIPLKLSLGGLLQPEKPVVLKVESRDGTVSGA
Regarding `COc1cccc(NC(=O)CSc2nc3ccccc3cc2Cc2ccccc2)c1`, the half-maximal activity concentration (AC50) is 3.55 µM (active).

`O=C1/C(=N\O)Cc2ccccc21`: the “activity, negative = inhibition” value was 26.9%.

In the case of `CNC(=O)/C(C#N)=c1\s/c(=C/C(=O)OC)c(=O)n1-c1ccccc1`, the “activity, negative = inhibition” value is -3.36%.

As for `COc1cccc(-c2[nH]nc3c2C(c2ccc(C)o2)C(C#N)=C(N)O3)c1` (stereo not drawn), the activity, negative = inhibition was -27.5% [at 2.29 µM].

Consider `O=C(CN1CCN(C2CCCCC2)CC1)NCCC1=CCCCC1`, for which the “activity, negative = inhibition” value was -10.2%.

As for `O=C(/C=C/c1ccco1)NC(=S)Nc1ccc(N2CCOCC2)c(Cl)c1`, the activity, negative = inhibition is 12.4% [at 2.29 µM].

For `CCCc1cc(C(=O)Cc2nc3ccccc3s2)c(O)cc1O`, the AC50 is 12.6 µM (active).

Turning to `COC(=O)N[C@H](c1ccccc1)[C@@]1(C)C[C@@H]1[C@@H](C)C(=O)Nc1ccc2ccccc2c1`, the AC50 was 0.2 µM (active).

On to `O=C(NCc1ccccc1)c1sc(=S)n2c1[nH]c(=O)c1ccccc12`, for which the AC50 was 3.98 µM (active).

For `O=C(Nc1ccccc1)[C@@]12C[C@@H]1/C(=N/O)c1ccccc1O2`, the “activity, negative = inhibition” value is -18.7%.

As to `Oc1c(CN2CCN(c3ccccc3)CC2)cc(Br)c2cccnc12`, the activity, negative = inhibition is 0.931% [at 11.4 µM].

On to `COc1ccc(C(O)c2nccn2Cc2ccccc2)cc1` (stereo not drawn), for which the activity, negative = inhibition was -29.5% [at 11.4 µM].

On to `CCOc1cc(/C=N/NC(=O)COc2cccc(C)c2)ccc1OC(=O)c1cccs1`, for which the AC50 was 14.1 µM (active).

Consider `COc1ccccc1-c1nc(NCc2cccnc2)c2ccccc2n1`, for which the AC50 is 10 µM (active).

`CCOC(=O)N/N=C(/C)c1ccc([N+](=O)[O-])o1`: the activity, negative = inhibition is -3.74% [at 2.29 µM].

For `Cc1cc(C2CCCCC2)n(O)c(=O)c1`, the AC50 entry is “inactive”.

As to `Cc1nn(Cc2ccccc2Cl)c(C)c1NC(=O)CCCn1nc(C)c([N+](=O)[O-])c1C`, the AC50 was 2.51 µM (active).

In the case of `CCCCn1c(SCC(=O)N2CCCC2)nc2c1c(=O)n(C)c(=O)n2C`, the AC50 was 17.8 µM (active).

For the compound `CCc1ccc(OCC(=O)NNC(=O)CSc2ncnc3sc(C)c(C)c23)cc1`, the “activity, negative = inhibition” value was 1.75% [at 0.457 µM].

In the case of `COc1cccc(N=c2oc3c(C)ncc(CO)c3cc2C(N)=O)c1`, the AC50 is 17.8 µM (active).

Consider `CCC/C=C(\CCC)C(NS(=O)(=O)c1ccc(Cl)cc1)c1ccc(C(=O)OC)cc1` (stereo not drawn), for which the AC50 is 3.98 µM (active).

With `O=C(O)C1=CC(=C(c2ccc(O)c(C(=O)O)c2)c2ccc(O)c(C(=O)O)c2)C=CC1=O`, the “activity, negative = inhibition” value is -13.9%.

Take `O=C(O)CC1(C(=O)O)CCCCC1`: the activity, negative = inhibition was -15.2% [at 11.4 µM].

Consider `CSc1nsc(SCc2ccc(Cl)cc2)n1`, for which the “activity, negative = inhibition” value was 11%.

Turning to `N#C/C(=C\c1ccc(Cl)cc1)c1nc2ncccc2[nH]1`, the activity, negative = inhibition was -7.91% [at 2.29 µM].

With `O=C(Cn1cnc([N+](=O)[O-])c1)NCc1ccc(F)cc1`, the “activity, negative = inhibition” value was 7.55%.

Take `Cc1cccc(OCCn2c(S(=O)(=O)O)nc3ccccc32)c1`: the “activity, negative = inhibition” value was -2.49%.

As for `COc1ccc2c(c1)-c1ccccc1S(=O)(=O)N2C(C)=O`, the “activity, negative = inhibition” value is -6.85%.

On to `Cc1nc2cnc(Oc3cccc(Cl)c3)nc2n(C2CC2)c1=O`, for which the “activity, negative = inhibition” value was -29.8%.

Turning to `CC(=O)CSc1nnc(Cc2ccc([N+](=O)[O-])cc2)o1`, the activity, negative = inhibition was 7.56% [at 2.29 µM].

Consider `Cc1ccc2c(c1)N[C@H](c1ccc(C(=O)O)cc1)c1cccn1-2`, for which the AC50 was 0.0501 µM (active).

Regarding `CCN(CC)c1ccc(C(=O)OCc2cc(=O)oc3cc(O)ccc23)cc1`, the AC50 is 6.31 µM (active).

For the compound `CCC(=O)[C@@H](c1ccccc1)c1ccccn1`, the activity, negative = inhibition is -1.45% [at 11.4 µM].

Turning to `O=C(NCCc1cccs1)C1CC(c2c(Cl)cccc2Cl)=NO1` (stereo not drawn), the activity, negative = inhibition is -24.1% [at 2.29 µM].

Turning to `O=C(CC1(O)CCCCC1)OC1CCCC1`, the activity, negative = inhibition is -11.8% [at 11.4 µM].

As to `Cc1nc2cncnc2n(Cc2ccccc2)c1=O`, the “activity, negative = inhibition” value was 0.371%.

Turning to `COc1ccc(OC(=O)c2ccncc2)cc1`, the “activity, negative = inhibition” value was -18.8%.

Take `CC(=O)Oc1cc(C(F)(F)F)ccc1C(=O)O`: the activity, negative = inhibition was 8.47% [at 25.6 µM].

With `N[C@@]1(C(=O)O)CN[C@H](C(=O)O)C1`, the “activity, negative = inhibition” value was 24.7%.

For `CC(C)c1cc(C(F)(F)F)nc(NNc2nc(C(C)C)cc(C(F)(F)F)n2)n1`, the AC50 is 3.16 µM (active).

In the case of `CC(=O)NCCNc1nc(-c2c(C)noc2C)nc2ccccc12`, the AC50 is 15.8 µM (active).

Turning to `Cc1cccc(NC(=O)C2CCN(S(=O)(=O)c3cccc4nsnc34)CC2)n1`, the “activity, negative = inhibition” value is -13.5%.

Turning to `COc1ccc(-c2coc3cc(OC)cc(O)c3c2=O)cc1`, the “activity, negative = inhibition” value is -21.8%.

Consider `COc1cccc(C2=NOC(C(=O)Nc3ccc(OC)c(OC)c3)C2)c1` (stereo not drawn), for which the AC50 was 6.31 µM (active).

In the case of `C/C(CC(=O)Nc1ccccn1)=N\NC(=O)C(=O)Nc1cccc(Cl)c1C`, the activity, negative = inhibition is 16.1% [at 2.29 µM].

Consider `Cc1cccc(CNc2ncnc3ccc(-c4cccnc4)cc23)c1`, for which the AC50 was 1 µM (active).

For `CNC(=O)C(=O)NCCc1ccc(Cl)cc1`, the “activity, negative = inhibition” value is -24.5%.

In the case of `COc1ccc(S(=O)(=O)N2CCC(NC(=O)Nc3ccc(C)cc3)CC2)cc1`, the AC50 was 8.91 µM (active).

Regarding `COC(=O)C1CCN(CC(=O)Nc2sc3c(c2C#N)CCC3)CC1`, the “activity, negative = inhibition” value was -27.9%.

In the case of `C#CCOC(=O)Nc1ccc(=O)n(Cc2c(Cl)cccc2Cl)c1`, the “activity, negative = inhibition” value is -1.17%.

For the compound `C/C(=N\OC(=O)NC1CCCCC1)c1sc(-c2ccccc2)nc1C`, the AC50 was 15.8 µM (active).

With `Clc1ccc(-c2ccnc(Oc3cc(Cl)ccc3Cl)n2)cc1`, the “activity, negative = inhibition” value was -6.59%.

Turning to `O=C(Oc1ccccc1[N+](=O)[O-])c1cccnc1`, the “activity, negative = inhibition” value was -15.4%.

On to `O=C(c1ccc(C(F)(F)F)cc1)c1c[nH]c(C(=O)NCCCn2ccnc2)c1`, for which the concentration at half-maximal activity (AC50) was 1 µM (active).

`CCN(CC)CCCNC(=O)C1CCC(=O)N(c2ccc(OC)cc2)C1c1ccc(F)cc1` (stereo not drawn): the AC50 is 15.8 µM (active).

`O=C(Nc1nc2ccc(F)cc2s1)C1CCCO1` (stereo not drawn): the “activity, negative = inhibition” value is -18.2%.

In the case of `N[C@@H](C(=O)O)c1ccc(P(=O)(O)O)cc1`, the “activity, negative = inhibition” value is -17.9%.

For `COc1ccc(-c2cc(C3CCN(c4ccc(C(C)=O)cc4[N+](=O)[O-])CC3)[nH]n2)cc1`, the concentration at half-maximal activity (AC50) was 4.47 µM (active).

In the case of `CS(=O)(=O)N1CCC2(CCN(C(=O)Nc3cccc(F)c3)CC2)CC1`, the “activity, negative = inhibition” value was 0.77%.

`CNc1ncnc2ccc(-c3cccc(NS(C)(=O)=O)c3)cc12`: the half-maximal activity concentration (AC50) was 12.6 µM (active).

As for `Cc1nc2cnc(N3CCN(C)CC3)nc2n(-c2ccccc2)c1=O`, the “activity, negative = inhibition” value was -12.7%.

Take `C=CCOc1c(Br)cc(CNc2ccc(NC(=O)C(C)C)c(OC)c2)cc1OC`: the AC50 is 3.55 µM (active).

In the case of `CCn1c(SCC(=O)Nc2nc3ccc(C)cc3s2)nc2c(c1=O)SC(C)C2` (stereo not drawn), the AC50 is 5.01 µM (active).

Broadly, the AC50 is the concentration giving half of the maximal activity seen.
